Hit rate of the full screen: of about 91,000 compounds, about 290 (0.32%) were called active. Inconclusive results (about 7%) are left out. The sample as a whole holds a higher share of actives than the screen did. Values without a mark were called inactive. Calls come from the whole dose curve; as a rule, active = well fitted inhibition curve with a large enough effect; inconclusive = small, poorly fitted or top-dose-only effect; inactive = no such curve, though single readings can be large or run the other way.
These molecules were tested against Single-stranded DNA cytosine deaminase (Homo sapiens) (UniProt Q9GZX7) (assay: Primary qHTS assay for inhibitors of Activation Induced Cytidine Deaminase (AID): AID signal). Conditions: AID deamination FRET fluorescence, UDG-coupled, 4 h; series mostly up to 115 µM; activity change, negative = inhibition: at the top concentration.
Single-stranded DNA cytosine deaminase (Homo sapiens), sequence (Q9GZX7 whole entry, looked up): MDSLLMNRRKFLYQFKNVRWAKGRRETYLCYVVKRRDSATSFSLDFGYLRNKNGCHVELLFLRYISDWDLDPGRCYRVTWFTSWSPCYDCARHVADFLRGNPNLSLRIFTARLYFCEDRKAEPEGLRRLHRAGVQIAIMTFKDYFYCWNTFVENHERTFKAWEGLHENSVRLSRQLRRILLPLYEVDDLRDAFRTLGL
Source text: Assay Provider (PI) Patricia Gearhart Ph.D.
National Institute on Aging
National Institute of Health (NIH), Bethesda, MD
Assay Provider (PI) Rahul Kohli Ph.D.
Perelman School of Medicine
University of Pennsylvania, Philadelphia, PA
Activation-Induced Deaminase (AID) is a cytosine deaminase which converts cytosine into uracil within stretches of ssDNA. The presence of uracil in DNA initiates a cascade of mutagenic DNA repair to introduce point mutations and DNA double strand breaks. Specific targeting of AID to the immunoglobulin heavy chain loci (Igh) promotes mutagenesis in the antibody variable region for somatic hypermutation (SHM) or switch regions leading to class switch recombination (CSR). However, AID also plays a role in accumulating unnecessary mutations across the genome. Mis-targeting of AID results in the initiation of tumor development and leads to greater drug resistance among cancer cells when continually expressed. To identify an AID inhibitor, a small molecule library will be screened in collaboration with NCATS core facility at NIH. To confirm biological function, inhibitors will be examined in an in vitro murine B-cell activation assay and subsequent secondary validation screens. Top molecules will be further screened to identify inhibitory efficacy against a wild type primary splenocytes assay. Using these approaches, we hope to identify a small molecule with great efficacy and low toxicity for use as a molecular probe to further characterize AID's intricacies, or even as a therapeutic.
A FRET based analysis of cytosine deamination, was developed to identify potential inhibitors of AID catalytic activity. This screen has two signal output, Read 1 evaluates the AID inhibition response. The second readout (Read 2) evaluates UDG response and is uses as a counterscreen to exclude false positive inhibitors. Inhibition in AID and inactivity in the UDG signal is the desired outcome for this assay.
SEQUENCE No. (e.g., 1, 2, 3, etc.); […] (e.g., Cells, Incubation, Reagent, etc.); VALUE; DESCRIPTION
1a; Reagent; 3 uL; [4/3x] 1 uM AID/2.67 U/mL UDG
1b; Reagent; 3 uL; 2 U/mL UDG
1c; Reagent; 3 uL; 1 uM AID
2a; Compound; 46 nL; Follow-up plates (0.64 uM - 10 mM)
2b; Control; 46 nL; ATA ([…] - 10 mM)
3; Time; 10 min; incubation at room temperature
5; Time; 4 hr; incubation at room temperature
6; Reagent; 4 uL; [2x] 250 mM NaOH
7; Time; 15 sec; centrifuge at 1000 rpm
8; Time; 30 min; incubation at room temperature
9a; Detection; fluorescence (Read 1: AID); EnVision (PerkinElmer) plate reader, 540 excitation and 590 emission filters
9b; Detection; fluorescence (Read 2: UDG); EnVision (PerkinElmer) plate reader, 560 excitation and 665 emission filters
NOTES (numbers refer to sequence above)
1a; Reagents were dispensed in a medium-binding black solid-bottom Greiner plates (789176F) using a BioRptr liquid dispenser. Dispense 3 uL of [4/3x] 1 uM AID (provided by Kohli lab) and [4/3x] 2 U/mL UDG (NEB M0280L) into columns 1, 2, 5 to 48.
1b; Dispense 3 uL of [4/3x] 2 U/mL UDG into column 3.
1c; Dispense 3 uL of [4/3x] 1 uM AID into column 4.
2a; Compound (7-points [uM] (0.64; 3.2; 16; 80; 400; 2,000; 10,000; 20,000) double pin-transferred (Dip Factor = 2) using the Kalypsys (Wako USA) pintool equipped with a 1536 pinhead for a final concentration range of 7.32 nM - 114 uM.
2b; 10 mM Aurintricarboxylic Acid (Sigma A1895) (ATA, 8-point, n = 2, 1:2.5 dilution in column 2) double pin-transferred (Dip Factor = 2) using the Kalypsys (Wako USA) pintool equipped with a 1536 pinhead for a [final] range of 186 nM - 114 uM.
3; Room temperature incubation.
4; Dispense 1 uL of substrate mixture from the Kohli lab [4x] […] DJC20 and [4x] 250 nM DJC23 into columns 1 to 48 .
5; Room temperature incubation.
6; Dispense 4 uL of substrate mixture [2x] 250 mM NaOH into columns 1 to 48.
7; Centrifugation step to remove bubbles.
8; Room temperature incubation
9a; Fluorescence signal (column label AID) was read using the EnVision plate reader. […]
`O=C(COC(=O)CC12CC3CC(CC(C3)C1)C2)Nc1ccc([N+](=O)[O-])cc1C(F)(F)F` was tested, and the “activity change, negative = inhibition” value was -2.15%. For `Cc1n[nH]c(=O)c2c(NC(=O)CSc3nnc(C4CC4)n3Cc3ccccc3)oc(C)c12`, the “activity change, negative = inhibition” value was 11.5%. For `CCN(C(=O)C1CCN(c2nc3ccccc3o2)CC1)c1ccc(F)c(F)c1`, the “activity change, negative = inhibition” value was -14%. `O=C(O)c1ccc(-c2ccccc2)cc1C(=O)O` was tested, and the “activity change, negative = inhibition” value was 4.53%. `CCC/C=N/NC(=O)c1ccc(C)cc1C` was tested, and the “activity change, negative = inhibition” value was -3.8%. `O=C(CCCCC(=O)OCC(=O)c1ccc(Br)cc1)OCC(=O)c1ccc(Br)cc1` was tested, and the “activity change, negative = inhibition” value was 19.4%. `O=C(CSc1ccc2c(c1)OCCO2)Nc1ccc2c(c1)OCCO2` was tested, and the “activity change, negative = inhibition” value was -9.11%. With `C=CCn1c(Oc2ccc(F)cc2)nc2c1c(=O)n(C)c(=O)n2C` the “activity change, negative = inhibition” value was -10%. With `CC(C)CNC(=O)NC1=C(C#N)C(C)(C)Cc2ccccc21` the “activity change, negative = inhibition” value was -1.37%. With `Cc1cccc2c(=O)c(-c3ccccc3)c(NC(=O)c3ccc([N+](=O)[O-])cc3)oc12` the “activity change, negative = inhibition” value was -3.76%. `O=C(c1cnn(-c2ccc(F)cc2)c1-n1cccc1)N1CCN(c2ccc(F)cc2)CC1` was tested, and the “activity change, negative = inhibition” value was -15%. In the case of `COc1cc(C2SCCS2)ccc1OC(=O)c1ccc2c(c1)NC(=O)CS2`, the “activity change, negative = inhibition” value is reported as -4.16%. With `Cc1cc(NC(=O)C(C)Sc2nc(NC3CC3)c3ccccc3n2)no1` (centres undefined) the “activity change, negative = inhibition” value was -6.81%. In the case of `COC(=O)c1cc(S(=O)(=O)Nc2ccc(C)c(F)c2)c[nH]1`, the “activity change, negative = inhibition” value is reported as -0.855%. `Cc1cccc(C)c1-n1ncc(C(=O)NCCCN2CCCCC2)c1C1CCN(C(=O)OC(C)(C)C)CC1` was tested, and the “activity change, negative = inhibition” value was -19.3%. For `Cc1cc(Br)cc(C)c1O`, the “activity change, negative = inhibition” value was 2.69%. For `CN(C)S(=O)(=O)c1ccc(NC(=O)COc2ccc3cc(Br)ccc3c2)cc1`, the “activity change, negative = inhibition” value was 0.34%. With `CCn1nc(C)cc1-c1nn2c(-c3cccc(Cl)c3Cl)nnc2s1` the “activity change, negative = inhibition” value was -5.05%. In the case of `CCn1c(SC(C)c2nnc(-c3ccccc3)o2)nc2ccccc2c1=O` (centres undefined), the “activity change, negative = inhibition” value is reported as -21%. `CCn1c(SCC(=O)c2ccc(Cl)cc2Cl)nnc1-c1cnccn1` was tested, and the “activity change, negative = inhibition” value was -7.85%. In the case of `O=C(O)CC(NC(=O)Cc1cccc(F)c1)c1ccc(F)cc1` (centres undefined), the “activity change, negative = inhibition” value is reported as -2.56%. For `CCc1nc2ccccc2c(NC(=O)CN(CC)CC)c1C`, the “activity change, negative = inhibition” value was 2.75%. For `COC(=O)C(C)(NC(=O)CCC(=O)c1ccccc1)c1ccccc1` (centres undefined), the “activity change, negative = inhibition” value was -8.13%. In the case of `O=C(CCC1CCCC1)NCc1ccncc1`, the “activity change, negative = inhibition” value is reported as -3.62%. `CCOc1ccccc1C(=O)NCc1ccc2c(c1)CCN2C(=O)c1ccc(F)cc1` was tested, and the “activity change, negative = inhibition” value was -1.92%. For `CCCCCCCCS(=O)(=O)CCCCCCC(=O)O`, the “activity change, negative = inhibition” value was -5.95%. With `CCn1nnc(NC(=O)c2cc3ccccc3cc2OC)n1` the “activity change, negative = inhibition” value was -11.7%. In the case of `CN(CCOc1ccc(Br)cc1)C(=O)CSc1nnnn1C`, the “activity change, negative = inhibition” value is reported as -1.3%. With `N#Cc1ncn(CCC(=O)Nc2ccc(F)c(F)c2)n1` the Potency was 14.1 µM (active). For `COc1ccccc1Nc1c2c(nc3ccc(NC(=O)/C=C/c4cc(OC)c(OC)c(OC)c4)cc13)CCCC2`, the Potency was 44.7 µM (active). For `Cc1c(Cl)cccc1NC(=O)C1CCCN(c2ncnc3onc(C)c23)C1` (centres undefined), the “activity change, negative = inhibition” value was 1.15%. For `O=C(NC/C(=N/NC(=O)c1cccnc1)c1ccccc1)c1ccccc1`, the “activity change, negative = inhibition” value was -6.31%. For `O=C(C1CCC(Cn2c(=O)c3sccc3n(Cc3ccccc3F)c2=O)CC1)N1CCCCC1` (centres undefined), the Potency was 25.1 µM (active). `COc1cc(C(=O)NC2CCOC2=O)cc(OC)c1OC` (centres undefined) was tested, and the “activity change, negative = inhibition” value was -0.451%. In the case of `CCn1ccc(C(=O)Nn2c(C)nc3sc4c(c3c2=O)CCC(C)C4)n1` (centres undefined), the “activity change, negative = inhibition” value is reported as 1.64%. In the case of `Cc1cccc(NC(=O)CSc2nnc(CNC(=O)c3cccc(C)c3)n2-c2ccccc2)c1`, the “activity change, negative = inhibition” value is reported as -8.63%. In the case of `CC1CCc2cc(F)ccc2N1C(=O)C1(C)CC1(Br)Br` (centres undefined), the “activity change, negative = inhibition” value is reported as -6.2%. In the case of `COC(=O)c1ccc(NC(=O)c2noc3c2COc2ccc(C)cc2-3)cc1`, the “activity change, negative = inhibition” value is reported as 1.38%. `COc1ccc(C(=O)/C(C#N)=C\c2ccccc2C(F)(F)F)cc1` was tested, and the “activity change, negative = inhibition” value was -17.9%. With `Cc1noc(C)c1COc1cccc(C(=O)Nc2ccc(S(=O)(=O)NCc3ccco3)cc2)c1` the “activity change, negative = inhibition” value was -5.53%. With `O=C(OCC(=O)C12CC3CC(CC(C3)C1)C2)c1ccccc1Cl` the “activity change, negative = inhibition” value was -5.72%. `COCCn1cnnc1SC(C)C(=O)c1ccc(F)cc1` (centres undefined) was tested, and the “activity change, negative = inhibition” value was 3.25%. `Cc1cc2c(cc1C)NC(CC(=O)Nc1ccc(C(F)(F)F)cc1)C(=O)N2` (centres undefined) was tested, and the “activity change, negative = inhibition” value was 5.04%. With `COc1ccccc1N1CCN(CCCNC(=O)c2cnn(-c3ccccc3Cl)c2C2CCN(C(=O)OC(C)(C)C)CC2)CC1` the “activity change, negative = inhibition” value was -26.5%. In the case of `CC(C)(C)OC(=O)N1CCC(c2c(C(=O)N3CCN(c4cccc(Cl)c4)CC3)cnn2-c2cccc(Cl)c2)CC1`, the “activity change, negative = inhibition” value is reported as -19.6%. With `COc1ccc(C2Nc3ccccc3C(=O)N2c2ccc(C)cc2)cc1CN1CCOCC1` (centres undefined) the “activity change, negative = inhibition” value was 0.31%. In the case of `CCOc1ccc(NC(=O)Cn2cc(C(=O)c3ccc(C)cc3)c(=O)c3cc4c(cc32)OCCO4)cc1`, the “activity change, negative = inhibition” value is reported as 2.34%. `Cc1nn(CC(=O)N(CC2CCOC2)C2CC2)c(=O)c2ccccc12` (centres undefined) was tested, and the “activity change, negative = inhibition” value was 1.88%. With `O=C(c1cc2ccccc2o1)c1ccc(F)cc1F` the “activity change, negative = inhibition” value was -2.04%. `CCCNC(=O)C1CCC(Cn2c(=O)c3sccc3n(Cc3ccccc3F)c2=O)CC1` (centres undefined) was tested, and the “activity change, negative = inhibition” value was -24.2%. `CCCCNC(=O)CSc1c2c(nc3cc(Cl)ccc13)CCCC2` was tested, and the “activity change, negative = inhibition” value was -17.5%. `COC(=O)Cc1c(C)c2ccc(OCc3cccc(Cl)c3)cc2oc1=O` was tested, and the “activity change, negative = inhibition” value was -4.26%. For `CSc1ccc(C)c(C(=O)NCC2CC2)c1`, the “activity change, negative = inhibition” value was -3.38%. In the case of `Cn1nc(C(F)(F)F)c(Cl)c1C(=O)NC1CCCC1`, the “activity change, negative = inhibition” value is reported as 0.508%.
% is set by controls: 0 for no effect and ±100 for the full control effect; potency is the fitted concentration of half-maximal effect.
Note: nearly all actives have a fitted effect of over 25% in size.
